Compound activity from PubChem.
NIH3T3 tox = cytotoxic compounds in NIH 3T3 cells; Potency, µM (titrated, usually from 96.7 µM), inactives show top-dose activity change, negative = cytotoxicity, usual class: inhibitors; AID 1345082; NIH 3T3 viability, CellTiter-Glo ATP luminescence, 48-72 h; 94,000 tested, 4.3% active; also: nearly all actives have a fitted effect of over 55% in size
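Mouse fibroblast NIH 3T3 cells, 400 per well, received compound via pintool and were incubated for 48 or 72 hr prior to CellTiter-Glo ATP luminescence measurement.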
Luciferase inh = inhibitors of firefly (Photinus pyralis) luciferase; purified P. pyralis luciferase, luminescence, biochemical; Potency, µM (titrated, usually from 115 µM), most hits filed as inhibitors; 76,000 tested, 2.5% active; AID 1347043; also: nearly all actives have a fitted effect of over 65% in size
Target sequence (P08659 whole entry, looked up): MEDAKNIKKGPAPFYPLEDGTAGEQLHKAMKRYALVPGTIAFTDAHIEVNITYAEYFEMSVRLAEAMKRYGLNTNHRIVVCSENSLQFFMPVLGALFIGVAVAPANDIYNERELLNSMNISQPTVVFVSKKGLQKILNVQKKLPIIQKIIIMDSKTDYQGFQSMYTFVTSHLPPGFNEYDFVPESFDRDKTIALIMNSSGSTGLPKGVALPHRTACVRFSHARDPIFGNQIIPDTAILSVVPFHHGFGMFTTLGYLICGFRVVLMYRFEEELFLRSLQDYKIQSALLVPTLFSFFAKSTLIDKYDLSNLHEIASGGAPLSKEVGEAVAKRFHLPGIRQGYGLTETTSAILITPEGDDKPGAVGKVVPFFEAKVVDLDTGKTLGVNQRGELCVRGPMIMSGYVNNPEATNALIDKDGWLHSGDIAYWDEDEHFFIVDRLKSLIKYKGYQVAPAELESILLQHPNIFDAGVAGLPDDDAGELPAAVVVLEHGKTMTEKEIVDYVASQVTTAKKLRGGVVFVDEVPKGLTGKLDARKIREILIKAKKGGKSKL
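Cell-free enzyme assay, 10nM P. pyralis luciferase, luciferin and ATP each at 10uM. Inhibition profiled over a 6-point titration, read as luminescence.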
SNCA expr inhib = SNCA gene expression inhibition | Potency, µM (doses to about 57.2 µM), inactives show top-dose activity change, negative = inhibition, most hits filed as inhibitors | AID 1671194 | 140,000 tested, 0.17% active | HEK-293 SNCA-luciferase knock-in, luminescence, 24 h;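 also: plate controls were DMSO cells for no effect and cell-free wells for full effect; nearly all actives have a fitted effect of over 45% in size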
NPR1 antag = antagonists of human natriuretic peptide receptor Npr1. P16066. Potency, µM (doses to about 46.3 µM), without a hit: at the highest dose activity change, negative = inhibition, actives largely listed as inhibitors. AID 1347048. 76,000 tested, 1.6% active. HEK293 hNpr1 GloSensor cGMP, ANP-stimulated luminescence; calls by dose curve; also: nearly all actives have a fitted effect of over 60% in size
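Compound pre-incubated 30 min at room temperature on GloSensor-loaded HEK293 cells stably carrying hNpr1 and the pGS-40F cGMP biosensor. Stimulation uses hNppA at 0.1 nM final; luminescence is taken at baseline and 20 min post-agonist.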
SNCA viab count = reduces viability of HEK-293 SNCA reporter cells; HEK-293-SNCA-luc viability, GF-AFC fluorescence, 24 h; Potency, µM (top dose mostly 57.1 µM), for the others: at the highest dose activity change, negative = cytotoxicity, usual class: cytotoxic; 150,000 tested, 0.12% active; AID 1671193;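 also: 0% = DMSO-treated cells and -100% = medium-only wells without cells; nearly all actives have a fitted effect of over 30% in size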
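Cytotoxicity counterscreen: after 24 h compound treatment of genome-edited SNCA-luciferase HEK-293 cells, live-cell protease substrate GF-AFC read by fluorescence after 30 min; activity scaled between DMSO (0%) and medium-only (-100%), curves Hill-fitted.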
HEK293 tox = cytotoxic compounds in HEK 293 cells; HEK 293 viability, ATP luminescence (CellTiter-Glo), 48-72 h; Potency, µM (top dose mostly 115 µM), inactives show at the highest dose activity change, negative = cytotoxicity, actives largely listed as inhibitors; 94,000 tested, 6.6% active; AID 1345083; also: nearly all actives have a fitted effect of over 60% in size
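CellTiter-Glo luminescence (cellular ATP) was read after 48 or 72 hr of compound exposure at 37 degree Celsius. Cells were HEK 293 plated at 250 cells/well.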
Numbers without * were called inactive; i = inactive; ? = inconclusive; nt = not tested or not shown; [ ] = remark or other dose. Sampled rows, rich in hits. Any-hit rate of the full collection: about 7.4%. Unless noted, calls follow the shape of the dose curve; as a rule, active = well fitted curve in the direction sought with a large enough effect; inconclusive = small, poorly fitted or top-dose-only effect, or another doubt; inactive = no such curve, though single readings can be large; an effect the other way counts as inactive or inconclusive. Unless noted, % is scaled to controls: 0 for no effect and ±100 for the full control effect; potency is read from the fitted curve at half-maximal effect.

SMILES | NIH3T3 tox | Luciferase inh | SNCA expr inhib | NPR1 antag | SNCA viab count | HEK293 tox
O=C(c1ccc(C(F)(F)F)cc1)N1CCC2(C1)C(=O)N(c1ccccc1)c1ccccc12 (stereo not given) | ? | nt | -26% | nt | -11% | ?
COC(=O)c1ccc2nc(C[C@@H]3C[C@@H](C(C)C)[C@H](CN)C=C3C)[nH]c2c1 | 63µM* | i | 13%[87.6 µM] | -10%[70.6 µM] | -22%[87.6 µM] | ?
O=C(c1cccc2[nH]ccc12)N1CCC(n2cc(-c3nc(-c4ccccc4)no3)nn2)CC1 | ? | i | 8% | ? | -17% | 28µM*
CC1(C)C(=O)N(CCOc2ccccc2)[C@H]2CN(C3CCOCC3)C[C@H]2[S+]1(=O)[O-] | ? | i | ? | 1%[70.6 µM] | 1%[87.6 µM] | -1%[172 µM]
O=C(C1CCCN([S+](=O)([O-])c2cccs2)C1)N1CCCC(c2nc3ncccc3[nH]2)C1 (stereo not given) | ? | nt | 1% | nt | 0% | 89µM*
CN1CCN(c2ccc3ncc(Nc4ccccc4-c4ccccc4)n3n2)CC1 | 25µM* | i | ? | ? | -12%[87.6 µM] | 40µM*
CNC(=O)[C@@H](c1ccc(Cl)cc1)N1CCC[C@H]1C(=O)NC(C)(C)C | i | i | -5%[87.6 µM] | 2%[70.6 µM] | 0%[87.6 µM] | -2%[172 µM]
COCCNC(=O)c1cc(C2CC2)nc2onc(C3CCCN3)c12 (stereo not given) | -12% | nt | 4% | nt | -3% | -11%
c1ccc(Nc2cc3c(cn2)CN(Cc2cccs2)CCN3)cc1 | 50µM* | ? | 17%[87.6 µM] | -19%[70.6 µM] | -27%[87.6 µM] | 50µM*
COc1ccc(N2CCN(c3nc(C(=O)N4CCN(C)CC4)cs3)CC2)cc1 | -11% | i | 5% | -25% | -3% | ?
COc1ccc(C(=O)N[C@H]2C[C@@H](Cc3cc(CN(C)C)on3)C2(C)C)cc1 | -16%[138 µM] | i | 2%[87.6 µM] | -3%[70.6 µM] | -2%[87.6 µM] | -19%[172 µM]
c1cnc2nc(-c3ccncc3)[nH]c2c1 | ? | i | -12%[87.6 µM] | -2%[70.6 µM] | -26%[87.6 µM] | -20%[230 µM]
O=C(NCc1ccc(Cl)cc1)c1cc(-c2ccc(Cl)cc2Cl)c2nncn2n1 | 35µM* | nt | -1% | nt | -12%[12.5 µM] | ?
O=[S+]1([O-])NC2(CCN(Cc3cccc4ccccc34)CC2)CNc2ccccc21 | ? | i | -6% | -11% | 0% | 40µM*
O=C(NCCCN1CCCCC1)c1ccc2c(c1)sc1nc(-c3ccc(F)cc3)cn12 | nt | nt | -51% | nt | ? | nt
COc1ccccc1C(=O)NC1CCN(Cc2cccc(-c3ccccc3OC)c2)CC1 | ? | nt | -30% | nt | -19% | 45µM*
CN1C(=O)[C@@H]2C[C@@H](CN2Cc2ccc(F)c(F)c2)Oc2ccccc21 | ? | i | -3%[87.6 µM] | -10%[70.6 µM] | 4%[87.6 µM] | -22%[172 µM]
COc1cccc(C(=O)N2CCc3c([nH]c4ccccc34)C2c2ccc(SC)cc2)c1 (stereo not given) | nt | nt | -12% | nt | 0% | nt
COc1ccc(F)cc1-c1ccc(CN2CCCCC2C(=O)N2CCCN(C(C)=O)CC2)cc1 (stereo not given) | -35% | nt | nt | nt | nt | 45µM*
Cc1ccc(-c2cccc(CN3CCCC3C(=O)NCc3ccc(F)cc3F)c2)cc1Cl (stereo not given) | ? | nt | nt | nt | nt | 45µM*
Cc1ccccc1C(=O)NC1CCN(c2nccc(Nc3ccccc3F)n2)CC1 | ? | nt | 41% | nt | ? | 20µM*
CC(C)Cc1cc(CC2(NCc3ccccc3O)COC2)no1 | ? | i | -11%[87.6 µM] | 3%[70.6 µM] | -9%[87.6 µM] | ?
O=C(C[C@@H]1CCNC[C@@H]1Cc1cc(CC2CCCCC2)on1)N1CCC(Cc2ccccc2)CC1 | 25µM* | i | -13% | -2% | -1% | ?
Cn1nc(-c2ccncc2)cc1NC(=O)c1ccc(Cl)cc1 | ? | nt | -5%[87.6 µM] | nt | -20%[87.6 µM] | ?
O=C(Cc1ccccn1)N1CCN(c2nccc(Nc3ccccc3Cl)n2)CC1 | ? | nt | -6% | nt | -4% | ?
CCN(CC)Cc1cnc2c(C(=O)N3CCC(N(C)C)C3)cnn2c1 (stereo not given) | i | i | -16% | 2% | -5% | 5%
CN1CCCC2(C1)CN(Cc1cccnc1)c1ccc(C(=O)Nc3ccccc3)cc12 (stereo not given) | 89µM* | i | -6%[87.6 µM] | 4%[70.6 µM] | 0%[87.6 µM] | ?
